system: T1, ERK8; conditions: concentration: 1 μM, replicates: in singlicate; n = 1
T1 construct: gene MAPK15
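Also: KINOMEscan kinase panel screen.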

| Structure (SMILES) | %Inh [%] |
| --- | --- |
| Nc1ncnc2c1ncn2-c1ccc(Cl)cc1 [AH2635] | 0 |
| Nc1nc(-c2ccccc2F)c(-c2ccnc3ccccc23)s1 [GW560459] | 0 |
| COc1cc2ncn(-c3cc(OCc4ccc(S(C)(=O)=O)cc4)c(C(N)=O)s3)c2cc1OC [GW869979] | 12 |
| CCC(=O)c1c(-c2ccccc2)c2cc(Cl)ccc2c(=O)n1Cc1cc(C(=O)NC2CC2)n(C)n1 | 0 |
| Nc1n[nH]c2nnc(-c3ccccc3)c(-c3ccccc3)c12 [GW554060] | 50 |
| OCCCNc1nccc(-c2c(-c3cccc(C(F)(F)F)c3)nn3cc(C(F)(F)F)ccc23)n1 [GW630813] | 0 |
| O=C(NCCNc1ccnc(Nc2ccc(F)cc2)n1)Nc1ccc2c(c1)OCO2 [GSK1379882] | 0 |
| CCC(=O)c1c(-c2ccccc2)c2cc(Cl)ccc2c(=O)n1Cc1cc(S(C)(=O)=O)n(CCC(C)(C)O)n1 | 0 |
| FC(F)(F)c1ccc(-c2ncn(CCCN3CCOCC3)c2-c2ccncc2)cc1 [SB-217780] | 1 |
| COC(=O)c1c(-c2ccccc2)c2cc(Br)ccc2c(=O)n1Cc1ccc(S(C)(=O)=O)cc1 | 0 |
| CCCNC(=O)Nc1ccc(Oc2ncnc3ccn(C)c23)cc1 | 0 |
| CCn1c(-c2ccoc2)nc2cnccc21 [SB-733887] | 0 |
| CCn1c(-c2nonc2N)nc2ccccc21 [SB-693162/GW549034] | 1 |
| Cc1nc(N(C)[C@H]2CN(C(=O)CC#N)CC[C@H]2C)c2cc[nH]c2n1 | 1 |
| CCC(=O)c1c(-c2ccccc2)c2cc(Cl)ccc2c(=O)n1Cc1ccc(C(=O)O)cc1 | 0 |
| COc1ccc(Nc2nccc(N3CCC(NS(=O)(=O)c4ccc(NC(C)=O)cc4)C3)n2)cc1 (centres unmarked) [GSK1379729] | 53 |
| CCc1nc(-c2cccc(C)c2)c(-c2ccncc2)s1 | 6 |
| COc1cc(Nc2ccnc3ccc(C(F)(F)F)cc23)cc(OC)c1OC [GW577382] | 0 |
| COc1ccc(-c2cc3c(C)nc(N)nc3n([C@H]3CC[C@H](O)CC3)c2=O)cn1 | 0 |

| Structure (SMILES) | %Inh [%] |
| --- | --- |
| Cc1ccc(-c2ccc3c(ccc4sc5c(c43)NC[C@@H](C)N=C5N(C)C)n2)cn1 | 8 |
| Cc1nnc(-c2ccc(C)c(-c3ccc(C(=O)O)cc3)c2)o1 [GW608005] | 20 |
| COC(=O)c1c(-c2ccccc2)c2cc(C)ccc2c(=O)n1Cc1ccccc1 | 0 |
| COc1cccc(C2=C(Nc3cccc(C(=O)O)c3)C(=O)NC2=O)c1 [SB-390770] | 36 |
| Fc1cccc(CSc2nnc(-c3ccc4c(c3)CCO4)o2)c1 | 3 |
| Cc1cccc(-c2cc(-c3c[nH]nc3-c3ccccn3)ccn2)c1 [GW679395] | 0 |
| CN(C)c1cc(-c2ccc3c(N)n[nH]c3c2)nc(N)n1 [GSK2219329] | 0 |
| Cn1c(=O)c(F)c(Nc2ccc(I)cc2F)c2c(=O)n(OC[C@H](O)CO)cnc21 | 16 |
| Cc1nnc(-c2ccc3ncn(-c4ccc(S(C)=O)cc4)c3c2)o1 (centres unmarked) | 6 |
| CCC(=O)c1c(-c2ccccc2)c2cc(Cl)ccc2c(=O)n1Cc1cc(S(C)(=O)=O)n(CC(N)=O)n1 | 0 |
| COc1cccc(-n2cnc3c(N)ncnc32)c1 [SKF-97416] | 8 |
| CCCC(=O)Nc1n[nH]c2ncc(-c3cccc4ccccc34)cc12 [SB-642057] | 0 |
| CN1C(=O)C(Nc2cc(Cl)c(O)c(Cl)c2)=C(c2ccc(Cl)cc2)C1=O [SB-404321] | 0 |
| Nc1nccc2scc(-c3ccc4c(c3)CCN4C(=O)Cc3ccccc3)c12 [GSK2576924] | 0 |
| CCc1ccc(-c2ccc3c(c2)-c2nn(C)cc2S(=O)(=O)N3C)cc1 | 36 |
| O=C(NCc1cccs1)c1cc(C(=O)c2c(Cl)cccc2Cl)c[nH]1 [GW823670] | 0 |
| COC(=O)c1c(-c2ccccc2)c2cc(Br)ccc2c(=O)n1Cc1ccc(NC(=O)CCC(=O)O)cc1 | 0 |
| COc1ccc(CNC(=O)NC2CCN(c3ccnc(Nc4ccc(F)cc4)n3)C2)cc1 (centres unmarked) [GSK1379706] | 0 |

system: ERN1; conditions: concentration: 1 μM, replicates: in singlicate; n = 1

| Structure (SMILES) | %Inh [%] |
| --- | --- |
| Nc1ncnc2c1ncn2-c1ccc(Cl)cc1 [AH2635] | 0 |
| Nc1nc(-c2ccccc2F)c(-c2ccnc3ccccc23)s1 [GW560459] | 0 |
| COc1cc2ncn(-c3cc(OCc4ccc(S(C)(=O)=O)cc4)c(C(N)=O)s3)c2cc1OC [GW869979] | 6 |
| CCC(=O)c1c(-c2ccccc2)c2cc(Cl)ccc2c(=O)n1Cc1cc(C(=O)NC2CC2)n(C)n1 | 12 |
| Nc1n[nH]c2nnc(-c3ccccc3)c(-c3ccccc3)c12 [GW554060] | 7 |
| OCCCNc1nccc(-c2c(-c3cccc(C(F)(F)F)c3)nn3cc(C(F)(F)F)ccc23)n1 [GW630813] | 0 |
| O=C(NCCNc1ccnc(Nc2ccc(F)cc2)n1)Nc1ccc2c(c1)OCO2 [GSK1379882] | 30 |
| CCC(=O)c1c(-c2ccccc2)c2cc(Cl)ccc2c(=O)n1Cc1cc(S(C)(=O)=O)n(CCC(C)(C)O)n1 | 18 |
| FC(F)(F)c1ccc(-c2ncn(CCCN3CCOCC3)c2-c2ccncc2)cc1 [SB-217780] | 26 |
| COC(=O)c1c(-c2ccccc2)c2cc(Br)ccc2c(=O)n1Cc1ccc(S(C)(=O)=O)cc1 | 23 |
| CCCNC(=O)Nc1ccc(Oc2ncnc3ccn(C)c23)cc1 | 35 |
| CCn1c(-c2ccoc2)nc2cnccc21 [SB-733887] | 0 |
| CCn1c(-c2nonc2N)nc2ccccc21 [SB-693162/GW549034] | 26 |
| Cc1nc(N(C)[C@H]2CN(C(=O)CC#N)CC[C@H]2C)c2cc[nH]c2n1 | 12 |
| CCC(=O)c1c(-c2ccccc2)c2cc(Cl)ccc2c(=O)n1Cc1ccc(C(=O)O)cc1 | 0 |
| COc1ccc(Nc2nccc(N3CCC(NS(=O)(=O)c4ccc(NC(C)=O)cc4)C3)n2)cc1 (centres unmarked) [GSK1379729] | 0 |
| CCc1nc(-c2cccc(C)c2)c(-c2ccncc2)s1 | 0 |
| COc1cc(Nc2ccnc3ccc(C(F)(F)F)cc23)cc(OC)c1OC [GW577382] | 0 |
| COc1ccc(-c2cc3c(C)nc(N)nc3n([C@H]3CC[C@H](O)CC3)c2=O)cn1 | 0 |

| Structure (SMILES) | %Inh [%] |
| --- | --- |
| Cc1ccc(-c2ccc3c(ccc4sc5c(c43)NC[C@@H](C)N=C5N(C)C)n2)cn1 | 0 |
| Cc1nnc(-c2ccc(C)c(-c3ccc(C(=O)O)cc3)c2)o1 [GW608005] | 5 |
| COC(=O)c1c(-c2ccccc2)c2cc(C)ccc2c(=O)n1Cc1ccccc1 | 0 |
| COc1cccc(C2=C(Nc3cccc(C(=O)O)c3)C(=O)NC2=O)c1 [SB-390770] | 0 |
| Fc1cccc(CSc2nnc(-c3ccc4c(c3)CCO4)o2)c1 | 14 |
| Cc1cccc(-c2cc(-c3c[nH]nc3-c3ccccn3)ccn2)c1 [GW679395] | 0 |
| CN(C)c1cc(-c2ccc3c(N)n[nH]c3c2)nc(N)n1 [GSK2219329] | 0 |
| Cn1c(=O)c(F)c(Nc2ccc(I)cc2F)c2c(=O)n(OC[C@H](O)CO)cnc21 | 0 |
| Cc1nnc(-c2ccc3ncn(-c4ccc(S(C)=O)cc4)c3c2)o1 (centres unmarked) | 18 |
| CCC(=O)c1c(-c2ccccc2)c2cc(Cl)ccc2c(=O)n1Cc1cc(S(C)(=O)=O)n(CC(N)=O)n1 | 0 |
| COc1cccc(-n2cnc3c(N)ncnc32)c1 [SKF-97416] | 43 |
| CCCC(=O)Nc1n[nH]c2ncc(-c3cccc4ccccc34)cc12 [SB-642057] | 0 |
| CN1C(=O)C(Nc2cc(Cl)c(O)c(Cl)c2)=C(c2ccc(Cl)cc2)C1=O [SB-404321] | 0 |
| Nc1nccc2scc(-c3ccc4c(c3)CCN4C(=O)Cc3ccccc3)c12 [GSK2576924] | 15 |
| CCc1ccc(-c2ccc3c(c2)-c2nn(C)cc2S(=O)(=O)N3C)cc1 | 0 |
| O=C(NCc1cccs1)c1cc(C(=O)c2c(Cl)cccc2Cl)c[nH]1 [GW823670] | 0 |
| COC(=O)c1c(-c2ccccc2)c2cc(Br)ccc2c(=O)n1Cc1ccc(NC(=O)CCC(=O)O)cc1 | 20 |
| COc1ccc(CNC(=O)NC2CCN(c3ccnc(Nc4ccc(F)cc4)n3)C2)cc1 (centres unmarked) [GSK1379706] | 0 |
